Data on 55 compounds can be found in PubChem BioAssay AID1362 (SRMLSC, 2008).

The assay in a line: growth inhibition of WT strain, primary screen, mitochondrial fusion inhibitor project, WT and mutant strains, chemical genetic (AID 1362). The note with it: mitochondrial fusion phenotypic screen, at 10 µM.
The mark [1] stands for this setting: WT strain, growth inhibition, stronger effect = higher value.

Out of some 190,000 compounds screened, about 4,000 (2.1%) were called active. Rule as the data show it: active = inhibition above about 58%; inactive = the rest, inconclusive results apart; tested in S. cerevisiae. For the sample, actives were picked, then their nearest neighbours and some compounds at random.

Broadly, the inhibition is the drop in the measured response relative to a control, in per cent. Consider `O=C(COc1ccc(-c2ccccc2)cc1)NN=C1CCCC1`, for which the inhibition is, setting by setting: under setting [1], 2.21% (inactive); (mutant strain inhibition) -3.38%.
On to `Cc1nn(CCOc2ccc(Br)cc2)c(C)c1[N+](=O)[O-]`, for which the inhibition reads like this: under setting [1], 3.38% (inactive); (mutant strain inhibition) -3.33%.
Regarding `CC(C)NC(=S)N1CCN(S(C)(=O)=O)CC1`, the inhibition was -2.96% (inactive) under setting [1] and 11.2% (mutant strain inhibition).
Regarding `Cc1ccc(C(=O)N2CCN(S(=O)(=O)N3CCOCC3)CC2)cc1`, the inhibition was 8.87% (inactive) under setting [1] and 9.09% (mutant strain inhibition).
As for `O=C(NCc1ccccn1)Nc1ccc(F)cc1`, the inhibition is -29.6% (inactive) under setting [1] and -0.93% (mutant strain inhibition).
Turning to `CCOC(=O)c1sc(=NC(=O)/C=C/c2cccs2)n(C)c1C`, the inhibition is, setting by setting: under setting [1], 11.4% (inactive); (mutant strain inhibition) -7.32%.
Regarding `COc1ccc(OC)c(C(=O)CSc2nnc(-c3cccs3)o2)c1`, the inhibition by setting is: under setting [1], -7.87% (inactive); (mutant strain inhibition) -26.6%.
The like results for `COc1cc(S(=O)(=O)N2CCOCC2)ccc1NC(=O)COc1ccc(N(C)S(=O)(=O)c2ccc(C)cc2)cc1` were, in that order, 3.51% (inactive) and -4.35%.
In the same order, the values of `O=C(CSc1nnc(-c2cccs2)n1-c1ccccc1)N1CCN(C(=O)c2ccco2)CC1` are -17.6% (inactive) and -21.2%.
As to `Cc1nc(NCCN)c(C#N)c2c1COC(C)(C)C2`, the inhibition under setting [1] is 24.4% (inactive) and the inhibition (mutant strain inhibition) is 10.2%.
Take `CCCCCC(=O)Nc1ccc(C(=O)N/N=C/c2ccc([N+](=O)[O-])cc2)cc1`: the inhibition reads like this: under setting [1], -17% (inactive); (mutant strain inhibition) 15.9%.
The like results for `CCOC(=O)c1cc(-c2ccc(F)cc2)n(CC(=O)NCc2ccccn2)c1C` were, in that order, -1.19% (inactive) and 1.72%.
In the case of `Cc1cc(C)nc(Nc2cc([N+](=O)[O-])ccc2C)n1`, the inhibition by setting is: under setting [1], -4.85% (inactive); (mutant strain inhibition) 9.39%.
In the same order, the values of `COc1ccc(NC(=O)CCNS(=O)(=O)c2ccc3c(c2)c(=O)n(C)c(=O)n3C)cc1OC` are -9.99% (inactive) and 2.95%.
As for `Cn1nnnc1-c1cc(Cl)cc(Cl)c1`, the inhibition under setting [1] was 0.51% (inactive) and the inhibition (mutant strain inhibition) is 21.3%.
In the same order, the values of `CC(=O)Oc1ccccc1C1=NN(C(C)=O)C(c2ccccc2)C1` (stereo not given) are -8.11% (inactive) and 7.28%.
The like results for `CCC(C)c1ccc(NC(=S)NCc2ccccn2)cc1` (stereo not given) were, in that order, 71% (active) and 62.6%.
Regarding `CC(C)c1ccc(Nc2nnc(SCC(=O)c3nnc(-c4ccccc4)o3)s2)cc1`, the inhibition was 70.5% (active) under setting [1] and 55.7% (mutant strain inhibition).
Turning to `COc1cccc(/C=N/NC(=O)c2cccc([N+](=O)[O-])c2)c1OS(=O)(=O)c1ccc(C)cc1`, the inhibition under setting [1] was -5.41% (inactive) and the inhibition (mutant strain inhibition) is -3.16%.
Turning to `COc1ccccc1NC(=S)NC(=O)C(C)C`, the inhibition was 48% (inactive) under setting [1] and 2.93% (mutant strain inhibition).
For the compound `O=C(CCCn1c(=O)c2sccc2n(CC(=O)NCC2CCCO2)c1=O)NCc1ccco1` (stereo not given), the inhibition by setting is: under setting [1], 2.48% (inactive); (mutant strain inhibition) 3.2%.
For the compound `CCC(C(=O)OCC(=O)Nc1ccc(C(=O)Nc2ccc(OC)cc2)cc1)c1ccccc1` (stereo not given), the inhibition is, setting by setting: under setting [1], 12.9% (inactive); (mutant strain inhibition) -13.4%.
As for `CCC(C)(C)NC(=O)CN(C(=O)C(=O)Nc1ccc2c(c1)OCCO2)C(C)(C)CC`, the inhibition is -7.46% (inactive) under setting [1] and 6.56% (mutant strain inhibition).
On to `OC(COc1ccc(CN2CCSCC2)cc1)CN1CCCCC1` (stereo not given), for which the inhibition under setting [1] is -6.41% (inactive) and the inhibition (mutant strain inhibition) was 3.34%.
For `COc1ccc(-n2c(C)cc(C(=O)CSc3nnc(-c4cccs4)o3)c2C)cc1`, the inhibition is, setting by setting: under setting [1], 4.34% (inactive); (mutant strain inhibition) 23%.
With `COCCNC(=S)Nc1cc(S(=O)(=O)N2CCOCC2)ccc1N1CCCCC1`, the inhibition under setting [1] was 22% (inactive) and the inhibition (mutant strain inhibition) came to 22.7%.
`O=c1[nH]n(-c2cccc(Cl)c2)c2ncccc12`: the inhibition is, setting by setting: under setting [1], 3.71% (inactive); (mutant strain inhibition) 33.7%.
Regarding `CC1(C)CC2CC(C)(CN2c2ncnc3ccc(Br)cc23)C1` (stereo not given), the inhibition reads like this: under setting [1], 64.4% (active); (mutant strain inhibition) 47.6%.
Regarding `CCOC(=O)c1c(C2CC2)csc1NC(=O)CSCc1c(C)noc1C`, the inhibition under setting [1] is -0.08% (inactive) and the inhibition (mutant strain inhibition) is 6.46%.
Take `O=C(/C=C/c1ccccc1)c1ccccc1O`: the inhibition is 12.3% (inactive) under setting [1] and 8.14% (mutant strain inhibition).
Consider `O=C(Nc1ccon1)c1sc2ccccc2c1Cl`, for which the inhibition runs as follows: under setting [1], 3.3% (inactive); (mutant strain inhibition) 0.77%.
Consider `Cc1ccc(C)c(Cn2cnc3c(oc4ccccc43)c2=O)c1`, for which the inhibition under setting [1] is -1.67% (inactive) and the inhibition (mutant strain inhibition) amounted to -14.3%.
As for `CCc1cc(-c2n[nH]c(=S)n2CC(C)C)cs1`, the inhibition runs as follows: under setting [1], 66.2% (active); (mutant strain inhibition) -0.18%.
For the compound `Cc1cccc(NC(=S)Nc2ccc3cn[nH]c3c2)c1`, the inhibition is 3.94% (inactive) under setting [1] and -1.45% (mutant strain inhibition).
In the case of `CC(=O)c1cnc(-c2ccccc2)s1`, the inhibition is 3.8% (inactive) under setting [1] and -4.54% (mutant strain inhibition).
As to `S=c1[nH]nc(-c2ccccc2)n1/N=C/c1c[nH]c2ccccc12`, the inhibition reads like this: under setting [1], 1.16% (inactive); (mutant strain inhibition) 0%.
As for `S=C(NCc1ccc(Cl)cc1)NC12CC3CC(CC(C3)C1)C2`, the inhibition runs as follows: under setting [1], -4.06% (inactive); (mutant strain inhibition) 3.59%.
As for `S=C(NCC1COc2ccccc2O1)Nc1ccc(Br)cc1` (stereo not given), the inhibition is 5.47% (inactive) under setting [1] and 7.77% (mutant strain inhibition).
In the case of `CCCCCCCCn1c2c(c(=N)c3c1CCC3)CCCC2`, the inhibition is 80.6% (active) under setting [1] and 77.5% (mutant strain inhibition).
For the compound `Cc1nnc(SCC(=O)N2CCc3ccccc3C2)s1`, the inhibition under setting [1] was 3.58% (inactive) and the inhibition (mutant strain inhibition) was -9.75%.
With `CCn1c(SCC(=O)Nc2cc(C)ccc2C)nnc1-c1cnccn1`, the inhibition was 62.3% (active) under setting [1] and 14.8% (mutant strain inhibition).
The like results for `CCOc1cc(NC(=O)CCl)c(OCC)cc1NC(C)=O` were, in that order, -12.2% (inactive) and 11.6%.
`Cc1cc(C)n2nc(SCC(N)=O)nc2n1`: the inhibition runs as follows: under setting [1], 1.11% (inactive); (mutant strain inhibition) -5.58%.
The like results for `CCOC(=O)Cc1csc(NC(=O)CSc2ccc(Br)cc2)n1` were, in that order, 31.2% (inactive) and 25.6%.
Regarding `OC(c1nnc(-c2ccccc2)o1)c1cccs1` (stereo not given), the inhibition by setting is: under setting [1], -15.8% (inactive); (mutant strain inhibition) 5.68%.
In the same order, the values of `Cc1ccc(N(C(=O)c2sc(C)nc2C)C(C(=O)NC(C)(C)C)c2ccncc2)cc1` (stereo not given) are -8.21% (inactive) and 7.16%.
The like results for `CC(C)NC(=S)NN=C1CCCCCCCCCCC1` were, in that order, 69.5% (active) and 53.1%.
In the same order, the values of `O=C(CCCN1C(=O)/C(=C/c2ccco2)SC1=S)Nc1ccccc1` are 1.95% (inactive) and -17.3%.
`Fc1cccc(Cl)c1CSc1ccc(-c2ccco2)nn1`: the inhibition is 75.3% (active) under setting [1] and 67.7% (mutant strain inhibition).
Consider `COC(=O)c1c(C)[nH]c(C)c1-c1ccc([N+](=O)[O-])cc1`, for which the inhibition is 53% (inactive) under setting [1] and 55.8% (mutant strain inhibition).
For the compound `OCCC#Cc1ccc(CN2CCN(Cc3ccsc3)C(CCO)C2)cc1` (stereo not given), the inhibition is, setting by setting: under setting [1], 2.66% (inactive); (mutant strain inhibition) -0.56%.
As to `Cc1cc(C)cc(NS(=O)(=O)c2ccc(Oc3ncc(C(F)(F)F)cc3Cl)cc2)c1`, the inhibition by setting is: under setting [1], 75.5% (active); (mutant strain inhibition) 23.7%.
As for `Cc1ccc(C)c(NC(=S)NNC(=O)c2csc(C)c2)c1`, the inhibition under setting [1] was -2.09% (inactive) and the inhibition (mutant strain inhibition) is -14.4%.
Consider `CC(C)(CNC(=O)c1cc(=O)[nH]c2ccccc12)N1CCOCC1`, for which the inhibition under setting [1] is -13.2% (inactive) and the inhibition (mutant strain inhibition) was -2.01%.
Consider `COC(=O)Cc1ccc(N(Cc2ccccc2F)S(=O)(=O)c2ccc(Br)cc2)cc1`, for which the inhibition is, setting by setting: under setting [1], 69.7% (active); (mutant strain inhibition) 64.6%.
